Rab9 prom act = activates the Rab9 promoter; Potency, µM (series often up to 9.22 µM), for inactives: at the highest dose activation, negative = inhibition, actives largely listed as activators; Huh7 Rab9 promoter-luciferase reporter, luminescence, 24 h; 320,000 compounds, 2.8% hits; AID 485297; also: % of control where 0% means no effect; nearly all actives have a fitted effect of over 60% in size
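Promoter activation is measured as luciferase luminescence in Huh7 cells stably transfected with a Rab9 promoter–luciferase construct, following 24 h compound exposure at 37 °C and 10 min reagent incubation at ambient temperature.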
ELG1 genotoxic = inducers of genotoxicity in HEK293T ELG1-luciferase cells; 330,000 compounds, 1.3% hits; HEK293T ELG1-luciferase reporter, luminescence, 16 h; Potency, µM (doses to about 46 µM), without a hit: top-dose activity change, positive = activation, hits mostly activators; also: % of control where 0% means no effect; nearly all actives have a fitted effect of over 60% in size
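Step 1: seed 2,000 HEK293T ELG1-luciferase cells per well. Step 2: add compound or DMSO, incubate 16 hr at 37 °C. Step 3: ONE-Glo, 30 min at room temperature, read luminescence.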
FLuc counter = inhibits or activates purified firefly luciferase, miR-21 counter-screen. P08659. purified FLuc, Km substrates, luminescence inhibition. Potency, µM (top dose mostly 57.5 µM), for inactives: at the highest dose activity change, negative = inhibition, most hits filed as inhibitors. 360,000 compounds, 6.9% hits;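 also: plate controls were vehicle for no effect and reference inhibitor for full effect; nearly all actives have a fitted effect of over 55% in size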
Target sequence (P08659 whole entry, looked up): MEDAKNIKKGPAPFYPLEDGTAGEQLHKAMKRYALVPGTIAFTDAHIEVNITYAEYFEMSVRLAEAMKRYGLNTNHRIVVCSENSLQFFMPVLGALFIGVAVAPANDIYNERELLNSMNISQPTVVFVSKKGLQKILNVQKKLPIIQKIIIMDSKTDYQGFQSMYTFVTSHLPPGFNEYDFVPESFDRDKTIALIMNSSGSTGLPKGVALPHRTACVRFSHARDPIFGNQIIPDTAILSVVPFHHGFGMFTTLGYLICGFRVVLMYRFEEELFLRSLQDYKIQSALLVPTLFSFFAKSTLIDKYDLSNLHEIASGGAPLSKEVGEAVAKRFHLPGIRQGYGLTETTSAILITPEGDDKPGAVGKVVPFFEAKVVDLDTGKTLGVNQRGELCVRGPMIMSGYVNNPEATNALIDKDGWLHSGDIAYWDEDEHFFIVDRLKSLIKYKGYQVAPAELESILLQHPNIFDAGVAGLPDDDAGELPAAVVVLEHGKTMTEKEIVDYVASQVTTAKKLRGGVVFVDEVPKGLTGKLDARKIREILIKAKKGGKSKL
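Purified P. pyralis luciferase (10nM final) with 10uM D-luciferin and 10uM ATP (Km levels) in 50mM Tris acetate pH 7.5, 10mM Mg acetate, 0.01% Tween-20, 0.05% BSA; qHTS 6-point titration, ~60 µM downward; luminescence read.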
NPC1 promoter act = activators of NPC1 promoter | Huh7 NPC1 promoter luciferase reporter, 24 h | 320,000 compounds, 2.4% hits | Potency, µM (titrated, usually from 9.22 µM), for inactives: top-dose activation, usual class: activators; also: % of control where 0% means no effect; nearly all actives have a fitted effect of over 60% in size
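Compounds in DMSO were transferred onto Huh7 NPC1-luciferase reporter cells pre-incubated 2 h; after 24 h at 37 °C, Amplite reagent was dispensed and luminescence recorded 10 min later.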
SMN2 splice up = enhancers of SMN2 splice variant expression; HEK293 SMN2-luciferase splicing reporter, luminescence, 30-36 h; Potency, µM (top dose mostly 46.1 µM), without a hit: top-dose activity change, positive = activation, most hits filed as activators; 210,000 compounds, 2.8% hits; AID 1458; also: % of control where 0% means no effect; nearly all actives have a fitted effect of over 55% in size
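HEK293 cells carry an SMN2 […]–luciferase reporter in which exon 7 inclusion puts luciferase in frame. Cells were plated 10-12 h before compound addition, then incubated 30-36 h at 37C. ONE-Glo luminescence was read; sodium butyrate at 4.5 mM final served as control.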
ELG1 DNA repair = ELG1-dependent DNA repair inhibition; HEK293T ELG1-luciferase reporter, luminescence, 16 h; DNA damage induced by 5-fluorouridine; 330,000 compounds, 2.3% hits; Potency, µM (highest dose often 46.1 µM), for inactives: top-dose activity change, negative = inhibition, most hits filed as inhibitors; also: % is scaled to controls: 0 for no effect and ±100 for the full control effect; nearly all actives have a fitted effect of over 55% in size
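Cells (2,000 per well) received 5-fluorouridine plus test compound or DMSO and were incubated 16 hr at 37 °C, 5% CO2. Luciferase activity was read by luminescence 30 min after ONE-Glo addition; signal suppression marked inhibition of damage-induced ELG1 function.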
Starred values were filed as active, the others as inactive; ? = inconclusive; · = no result shown; [ ] = remark or other dose. The list is not random: actives were taken first. Their share in the collection is about 9.2%. Calls follow the shape of the dose curve; as a rule, active = well fitted curve in the direction sought with a large enough effect; inconclusive = small, poorly fitted or top-dose-only effect, or another doubt; inactive = no such curve, though single readings can be large; an effect the other way counts as inactive or inconclusive. Potency is read from the fitted curve at half-maximal effect.

SMILES	Rab9 prom act	ELG1 genotoxic	FLuc counter	NPC1 promoter act	SMN2 splice up	ELG1 DNA repair
Cc1cc(OCC(=O)OCC(=O)N(C)c2c(N)n(Cc3ccccc3)c(=O)[nH]c2=O)ccc1Cl	-1%	7%	0%	-1%	·	11%
Cc1cnc(C(=O)OCC(=O)c2ccc(Cl)cc2)cn1	-2%	0%	-15%	-6%	·	-3%
Cc1sc(NC(=O)c2cccc(N3C(=O)CCC3=O)c2)nc1-c1ccccc1	0%	4%	4.8µM*	12%	·	2%
O=C(CCCc1ccccc1)NC12CC3CC(CC(C3)C1)C2	2.2µM*	?	9.5µM*	3.2µM*	·	?
O=C(Nc1nc2cc3c(cc2s1)OCCO3)c1cccc(N2C(=O)CCC2=O)c1	?	9%	0.76µM*	?	·	?
Cc1cc(-c2ccc(Cl)cc2)n2nc(N)nc2n1	2%	?	3%[2.3 µM]	-3%	·	?
CC(/C=N/Nc1nc(N2CCCCC2)nc(N2CCCCC2)n1)=C\c1ccccc1	-1%	-5%	3%	11%	-29%	8%
O=C(Nc1ccc(F)cc1)Nc1nnc(SCC(=O)N2CCCCC2)s1	·	·	5%	·	·	·
COc1cc(OC)cc(C(=O)N[C@H](C(=O)Nc2cc(C)cc(C)c2)C(C)C)c1	5%	-2%	-1%	-2%	·	-12%
CC(C)(C)c1ccc(C(=O)/C(C#N)=C/c2cccs2)cc1	5%	2%	1.2µM*	0%	·	?
O=C(c1cc(-c2ccccc2)nc2ccccc12)N1CCN(C2CCS(=O)(=O)C2)CC1 (stereo not drawn)	2%	1%	27µM*	0%	·	6%
CC(=O)C1=NN(c2ccccc2)C(c2cccs2)N1c1ccc(N(C)C)cc1 (stereo not drawn)	-3%	-22%	2%	-1%	-60%	16µM*
N#C[C@H]1[C@H](c2ccccc2)[C@](C#N)(C(=O)c2ccccc2)[C@@H]2C=Cc3ccccc3N21	·	2%	?	9%	-71%	13µM*
Cc1cccc(/C(N)=N/OC(=O)CCC2CCCCC2)c1	10%	?	6µM*	14%	21%	?
Cc1cc2c(cn1)C(CCC#N)(CCC#N)c1ccccc1-2	0%	0%	5%	-5%	·	-9%
Cc1ccc(Nc2nc(CSc3nnc(-c4cccnc4)n3-c3ccccc3F)cs2)cc1	4%	4%	2.4µM*	9%	18%	?
O=C(Cc1ccc2c(c1)OCCO2)Nc1cc(Cl)ccc1N1CCOCC1	-2%	1%	-3%	-1%	·	1%
O=C(N/N=C/c1ccc([N+](=O)[O-])o1)c1cc2ccccc2o1	-34%	-1%	-12%	-10%	·	?
COc1ccc(-c2noc(-c3ccccc3-c3ccccc3)n2)cc1	-7%	1%	?	0%	-9%	3%
CCOC(=O)c1c(NC(=O)c2ccncc2)sc(C)c1C	-3%	-5%	-11%	-11%	-2%	-4%
Cc1ccc(NC(=O)Cn2c(-c3nonc3N)nc3ccccc32)c(Br)c1	·	·	-3%	·	1%	·
COc1cc(NS(=O)(=O)c2c(C)oc3c(F)c(F)c(F)c(F)c23)cc(OC)c1OC	-2%	-11%	6%	1%	·	-10%
CCOc1ccc(C(C)=O)cc1CN1C(=O)c2ccccc2S1(=O)=O	0%	3%	4%	0%	·	5%
COc1ccc(-c2ccc(OC)cc2)cc1	7%	12%	?	10%	·	?
COc1ccc(CN(C(=O)c2oc3ccccc3c2C)C2CCS(=O)(=O)C2)cc1OC (stereo not drawn)	-1%	-4%	8%	-2%	11µM*	?
CCOc1ccc(Nc2nc(NCC3CCCO3)c3ccccc3n2)cc1 (stereo not drawn)	-26%	-7%	?	-33%	-74%	7.3µM*
Cc1ccc(S(=O)(=O)CCC(=O)Nc2cccc(S(=O)(=O)N3CCCCCC3)c2)cc1	-10%	-5%	1%	-4%	·	5%
